Measurements from PubChem BioAssay AID488969 (Vanderbilt High Throughput Screening Facility, 2010).
Whole data set: some 110,000 compounds, median “z-score” near -0.1, cut for the highest 2% near 2. The sample holds the highest values, similar compounds and a random draw of the others, so the mix is not that of the screen. Active and inactive are the calls of the source.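 Rule for the calls: active = z-score in the third read window above 3 or below -3; inactive = the rest.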

Biological target: Metabotropic glutamate receptor 8 (Rattus norvegicus) (UniProt P70579)
Test: mGluR8 Gi/Go-coupled signaling modulation – cell-based, rat, thallium flux, HTS, primary screen (AID 488969)
Details: HEK293 rat mGluR8, GIRK (G protein-gated inwardly rectifying potassium channel) thallium flux, FluoZin2; at 10 µM; stronger effect = higher value; submaximal glutamate (EC20) added with thallium

Sequence of Metabotropic glutamate receptor 8 (Rattus norvegicus) (P70579 whole entry, looked up): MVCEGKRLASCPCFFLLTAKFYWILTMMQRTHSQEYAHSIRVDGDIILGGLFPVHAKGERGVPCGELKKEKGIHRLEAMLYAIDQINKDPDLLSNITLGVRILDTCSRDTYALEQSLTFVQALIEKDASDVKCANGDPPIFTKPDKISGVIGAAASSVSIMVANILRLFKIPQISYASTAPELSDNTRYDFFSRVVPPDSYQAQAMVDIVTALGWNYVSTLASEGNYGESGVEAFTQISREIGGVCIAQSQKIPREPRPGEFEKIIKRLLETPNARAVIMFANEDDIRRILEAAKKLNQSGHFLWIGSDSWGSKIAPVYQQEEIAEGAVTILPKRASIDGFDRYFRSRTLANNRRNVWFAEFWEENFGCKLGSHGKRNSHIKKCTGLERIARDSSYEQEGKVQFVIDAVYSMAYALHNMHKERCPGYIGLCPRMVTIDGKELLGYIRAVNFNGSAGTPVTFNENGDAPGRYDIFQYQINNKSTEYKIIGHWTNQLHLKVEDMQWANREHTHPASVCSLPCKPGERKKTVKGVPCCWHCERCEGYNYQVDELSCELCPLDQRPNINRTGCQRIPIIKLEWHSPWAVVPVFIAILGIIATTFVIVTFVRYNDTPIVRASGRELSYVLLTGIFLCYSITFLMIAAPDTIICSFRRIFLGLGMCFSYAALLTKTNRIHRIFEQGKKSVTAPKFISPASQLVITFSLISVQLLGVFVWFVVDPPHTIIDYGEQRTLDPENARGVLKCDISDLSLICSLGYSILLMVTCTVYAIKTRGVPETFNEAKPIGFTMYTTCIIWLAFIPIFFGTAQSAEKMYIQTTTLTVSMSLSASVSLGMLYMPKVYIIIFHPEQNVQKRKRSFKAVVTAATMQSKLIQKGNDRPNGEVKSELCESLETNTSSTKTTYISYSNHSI

| Compound | z-score |
| --- | --- |
| O=C(CSc1ncn(-c2ccccc2)n1)NCc1ccccc1 | -0.242 |
| COc1cccc(C(=O)/C=C/c2ccc(SC)cc2)c1 | 0.0506 |
| COc1ccc(Nc2nc(N3CCCC3)nc(N3CCCC3)n2)c(OC)c1 | 0.55 |
| O=C(NC1CCCCCC1)C1c2ccccc2C(=O)N1CCCN1CCOCC1 (configuration not stated) | -0.316 |
| CCCCn1nnc(NC(=S)NC(=O)c2ccc(-c3cccc(Cl)c3Cl)o2)n1 | 4.59 (active) |
| CCCNC(=O)C(Cc1ccccc1)NS(=O)(=O)c1ccc2c(c1)CCC(=O)N2 (configuration not stated) | 0.179 |
| CCOc1ccc(Nc2ncnc3c2cnn3Cc2ccccc2)cc1 | 2.26 |
| COc1ccc2nc(NC(=O)CSc3nnc(N)s3)sc2c1 | 0.075 |
| COc1ccc(OCC(=O)NNC(=O)c2cccs2)cc1 | 0.919 |
| Cc1cc(C)nc(NS(=O)(=O)c2ccc(N/C=C3\CCCC3=O)cc2)n1 | -0.331 |
| CCC(C)C(=O)Nc1nc(C)c(-c2csc(Nc3ccccc3OC)n2)s1 (configuration not stated) | -0.407 |
| COc1ccc2cc(C(=O)NCC(=O)O)sc(=O)c2c1OC | 3.42 (active) |
| Cc1occc1C(=O)N/N=C/c1cccs1 | 0.00925 |
| O=C1CN(c2ccccc2Cl)C(=O)CN1c1ccccc1Cl | 0.348 |
| CC1(C)Cc2ccccc2-c2nnc(SCC(=O)N3CCN(c4ccccc4)CC3)n21 | 3.2 (active) |
| O=C(CSc1cccc2cccc(Cl)c12)NCc1cccs1 | 3.5 (active) |
| COc1ccccc1S(=O)Cc1ccc(C(=O)NCc2ccccc2Cl)o1 (configuration not stated) | -0.228 |
| Cc1[nH]c2ccccc2c1C(=O)COC(=O)C1CC(=O)N(Cc2ccccc2)C1 (configuration not stated) | -0.363 |
| O=c1n(Cc2ccc(Cl)cc2)c2sc3c(c2c2ncnn12)CCCC3 | -0.595 |
| COn1c(SC(C)C)nc2ccccc2c1=O | -0.948 |
| CSc1nc2nccc(-c3ccc(-c4ccccc4)cc3)n2n1 | -0.5 |
| CCn1ncc(/C=C/C(=O)Nc2c(C)nn(CC)c2C)c1C | -0.306 |
| CS(=O)(=O)Nc1ccc2c(c1)nc1n2CCOC1 | -0.149 |

| Compound | z-score |
| --- | --- |
| CCOC(=O)c1c(C)[nH]c(C(=O)OCCOc2ccccc2C)c1C | -0.0787 |
| Cc1cc(C)cc(NS(=O)(=O)c2ccc3[nH]c(=O)[nH]c3c2)c1 | 0.711 |
| Cc1csc(NC(=O)CSc2nnc(CCNC(=O)c3ccc(Cl)c(Cl)c3)n2C)n1 | -0.837 |
| c1ccc(Cc2nnc(-c3ccccc3)o2)cc1 | 10.4 (active) |
| COC(=O)[C@@H](NC(=O)Nc1ccc2c(c1)OCCO2)C(C)C | 0.876 |
| COc1ccccc1N1CCN(Cc2cc(Br)c(O)c3ncccc23)CC1 | 3.32 (active) |
| CC(OC(=O)c1cc2sccc2n1C)C(=O)NCc1ccc2c(c1)OCO2 (configuration not stated) | -0.018 |
| O=C(c1cc2nc(-c3ccco3)cc(C(F)(F)F)n2n1)N1CCN(Cc2ccccc2)CC1 | -0.1 |
| COc1ccc(OC)c(NC(=O)CSc2nc3c(c(=O)n(C)c(=O)n3C)n2C)c1 | -1.15 |
| CN(C)S(=O)(=O)c1cc(C(=O)O)c(NC2CCCCC2)cc1Cl | -2.9 |
| Cc1ccc(Cl)cc1NC(=O)c1cnn2c1NC(c1ccco1)CC2C(F)(F)F (configuration not stated) | -0.148 |
| COc1ccc2sc3ccccc3c(=O)c2c1 | -0.213 |
| Nc1nonc1C(=O)NCCNCc1cc(Br)ccc1OCc1ccc(F)cc1 | 0.587 |
| Cc1cccc(Nc2nc(N)c([N+](=O)[O-])c(NCc3ccco3)n2)c1 | 2.38 |
| Cc1cc(C)c2[nH]c(=S)cc(C)c2c1 | 5.14 (active) |
| Cc1ccc(C2C(C#N)=C(N)Oc3n[nH]c(-c4ccccc4)c32)o1 (configuration not stated) | -0.499 |
| CN(C(=O)c1ccc(C(=O)N(C)C2CCCCC2)cc1)C1CCCCC1 | 0.244 |
| CCCCn1c(C(C)O)nc2ccccc21 (configuration not stated) | -0.321 |
| Oc1c(CN2CCc3ccccc3C2)cc(Cl)c2cccnc12 | 2.72 |
| C=CCNC(=O)c1ccc(Cl)cc1Cl | 0.206 |
| Cc1cc([N+](=O)[O-])c2[nH]c(C(=O)N/N=C/c3ccccc3C(=O)O)c(-c3ccccc3)c2c1 | -0.455 |
| COc1ccc(C)cc1S(=O)(=O)N(C)CC(=O)N1CCCCCC1 | -0.534 |
| Brc1ccc(CN2C3=NCCCN3c3ccccc32)cc1 | 0.755 |

| Compound | z-score |
| --- | --- |
| Cc1cc(NC(=O)CCC(=O)NNC(=O)c2ccc(C(C)(C)C)cc2)no1 | -0.141 |
| COC(=O)Nc1ccc(S(=O)(=O)Nc2ccccc2F)cc1 | 0.00713 |
| CCCCN(CCCC)CCn1cnc2c([nH]c3ccc(OC)cc32)c1=O | 0.258 |
| NC(=O)COC(=O)c1cc(S(=O)(=O)N2CCOCC2)ccc1N1CCCCC1 | -0.0501 |
| Cc1cc(Cl)ccc1OCC(=O)NC(=S)Nc1ccccc1N1CCOCC1 | 0.195 |
| CC1CC(C)CN(Cc2nc(N)nc(Nc3ccccc3)n2)C1 (configuration not stated) | 0.639 |
| CCc1ccc(Nc2nnc(SCn3nnc4ccccc4c3=O)s2)cc1 | -0.292 |
| O=c1c2c(nc3c(-c4ccc(Cl)cc4)c[nH]n13)CCCC2 | 12 (active) |
| CCCN(CCC)C(=S)NC(=O)c1ccc(-c2ccccc2)cc1 | -0.959 |
| Cc1nnc(N/N=C/c2cc([N+](=O)[O-])c(N3CCC(C)CC3)cc2N2CCC(C)CC2)n1N | 2.68 |
| CCOC(=O)C(NCCCO)c1ccccc1 (configuration not stated) | -0.247 |
| COCCCNCCCOc1ccc(C)cc1Br | -0.00352 |
| FC(F)(F)c1cnc(NNC(=S)Nc2ccccc2Cl)c(Cl)c1 | 5.28 (active) |
| Cn1c(N2CCC(C(N)=O)CC2)nc2c1c(=O)n(Cc1cccc(Br)c1)c(=O)n2C | -1.26 |
| O=C(Nc1ccc(C(=O)N2CCCCC2)cc1)c1ccc(Br)cc1 | 1.09 |
| Cc1ccc(C2NC(c3ccc(C)cc3)C(C)C(=NO)C2C)cc1 (configuration not stated) | -0.376 |
| O=C(Nc1ccc(Cl)cc1)C1CCCN(S(=O)(=O)c2cnc[nH]2)C1 (configuration not stated) | 0.605 |
| COc1ccccc1N1CCN(C(=O)c2cc(-c3ccco3)on2)CC1 | -0.34 |
| NC(=O)c1cccnc1Sc1ccc(Cl)cc1 | -0.431 |
| CC(C)c1ccc2[nH]c(O)c(N=NC(=S)NCCc3ccccc3)c2c1 | 0.396 |
| COc1ccc(S(=O)(=O)N(CCc2ccccc2)CC(=O)O)cc1Cl | -0.104 |
| OCc1nc2ccccc2n1C/C=C/c1ccccc1 | 0.00864 |
| CCOC(=O)C1=C(CC)OC(N)=C(C#N)C1c1cccs1 (configuration not stated) | -0.237 |

| Compound | z-score |
| --- | --- |
| CCn1c(=N)n(CCOc2ccc(OC)cc2)c2ccccc21 | -0.158 |
| COc1ccc(CCNC(=O)Cn2nnc(-c3ccccc3F)n2)cc1OC | 0.148 |
| O=C(Nc1nnc(-c2ccc3c(c2)CCCC3)o1)c1ccccc1Cl | 5.26 (active) |
| CC(=O)N1CCN=C1SCc1ccccc1 | -0.898 |
| CCCn1c(SC(C(=O)Nc2cc(C)ccc2OC)c2ccccc2)nc2ccccc2c1=O (configuration not stated) | 3.61 (active) |
| Clc1ccccc1CSc1nnc(-c2ccccn2)n1Cc1ccco1 | 0.314 |
| O=C(Nc1nnc(-c2ccccc2)o1)C1CCCCC1 | 0.0922 |
| Cc1ccc(-n2ncc3c(SCc4ccccc4)ncnc32)cc1 | 2.51 |
| COCc1nnc(NC(=O)c2ccco2)s1 | 0.76 |
| Cc1[nH]n(-c2ccc([N+](=O)[O-])cc2)c(=O)c1N=Nc1nc2ccccc2s1 | 2.47 |
| Cc1nc(/N=C(\N)NC(=O)N2c3ccccc3Sc3ccccc32)nc2ccccc12 | -0.0514 |
| O=C(Nc1ccc(Br)cc1F)C1CCCO1 (configuration not stated) | -0.0425 |
| CC(=O)Nc1c(OC(C)=O)ccc2c(C)cc(=O)oc12 | -0.24 |
| COc1ccc(C2C(C(=O)c3ccco3)=C(O)C(=O)N2CCOCCO)cc1OC (configuration not stated) | -0.0423 |
| Cc1ccc(S(=O)(=O)NCC(C)NS(=O)(=O)c2ccc(C)cc2)cc1 (configuration not stated) | 2.8 |
| Cc1ccc(CNC(=O)/C=C/c2c(Cl)cccc2Cl)cc1 | -0.641 |
| N#C/C(=C\c1ccco1)C(=O)NCC1CCCO1 (configuration not stated) | -0.0138 |
| COc1ccccc1OCC(O)Cn1c(=N)n(CCN2CCCCC2)c2ccccc21 (configuration not stated) | -0.0021 |
| COc1cccc(C2C(C(C)=O)=C(O)C(=O)N2CCc2c[nH]c3ccccc23)c1 (configuration not stated) | -0.32 |
| Cc1cccc(N2CCN(C(=O)c3ccc(Cl)c(S(=O)(=O)N4CCc5ccccc5C4)c3)CC2)c1C | 3.61 (active) |
| O=C(C(=O)N1CCCc2ccccc21)c1c[nH]c2ccccc12 | 0.104 |
| CCC(=O)Nc1cccc(NC(=S)NC(=O)Cc2ccccc2)c1 | -0.281 |
| COc1ccc2c(c1)CC/C(=C\c1ccc(OC)c(Cn3cccn3)c1)C2=O | -0.628 |

| Compound | z-score |
| --- | --- |
| CC(=O)Nc1ccc(C(=O)OC2CCCCC2=O)cc1 (configuration not stated) | 0.0145 |
| O=C(NCc1cccnc1)c1cccc(C(F)(F)F)c1 | -0.793 |
| C/C(N)=C(/C#N)C(=O)CSc1nc2cc(Cl)ccc2c(=O)n1-c1ccc(C)cc1 | 2.69 |
| COc1cc(CN2CCN(c3cccc(Cl)c3)CC2)cc(OC)c1OC | -0.348 |
| N=c1n(CCN2CCCCC2)c2ccccc2n1CC(O)c1cccc(Br)c1 (configuration not stated) | 0.566 |
| COc1ccc(Cl)cc1C(=O)NNC(=S)NC(=O)c1cc(-c2ccccc2)nc2ccccc12 | 1.06 |
| CC(C)COC(=O)C(C#N)c1nc2ccccc2nc1N1CCN(Cc2ccccc2)CC1 (configuration not stated) | -0.213 |
| COc1ccccc1NC(=O)COc1ccc(Br)cc1CO | 2.95 |
| CCCc1nc2oc3c(NCCN(C)C)ncnc3c2c2c1CCCC2 | 0.466 |
| Nc1n[nH]c(-c2ccccc2)n1 | 0.189 |
| O=C(NNC(=O)C1CC1c1ccccc1)Nc1cccc(Cl)c1 (configuration not stated) | -0.494 |
| Cc1cccnc1NC(=O)Nc1cccs1 | -0.232 |
| CC(=O)c1c(N)[nH]c(-c2ccccc2)nc1=S | 1.28 |
| CC1(C)Cc2c(sc3c2c(=N)n(Cc2ccco2)c(=O)n3Cc2ccccc2)CO1 | -0.918 |
| CC1Cc2ccccc2N1C(=S)NC(=O)c1ccc(Cl)cc1Cl (configuration not stated) | 13.5 (active) |
| COc1ccc(-c2noc(CCC(=O)NC3CCN(Cc4ccccc4)CC3)n2)cc1 | 0.924 |
| CCCCCNc1nc(NCCCO)c(C#N)c2c1CN(C)CC2 | -0.528 |
| COc1ccccc1C(=O)NCCn1cc(SCC(=O)Nc2cc(C)on2)c2ccccc21 | -0.181 |
| Cc1sc(NC(=O)c2ccco2)c(C(=O)c2ccc(Cl)cc2)c1C | -0.135 |
| COc1ccc(NC(=S)NNC(=O)c2ccccc2OC(F)F)cc1 | 0.204 |
